Where “and” joins values, the source holds several entries; their conditions need not be identical. Equal entries are not always repeated. Inconclusive results are not listed. Calls of active or inactive are those of the source. The call rests on the fitted dose curve.
Experiment: qHTS Assay for Lipid Storage Modulators (AID 1519); on activity change, negative = inhibition: on the % scale 0 is the no-effect control and ±100 the full control effect
Conditions: Drosophila S3 cells, BODIPY lipid droplet/cell ratio, laser cytometry; at 25.7 µM (top of the series); cells loaded with oleic acid
In short: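 Cells seeded at 5,000 per well were treated with compounds over a concentration series and loaded with oleic acid (400 uM, as added). Lipid droplet fluorescence (488 nm excitation, 500-530 nm channel) was read by laser-scanning cytometry and normalized to 20 uM Triacsin C.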
For `CN(C)CCN(Cc1ccc(Cl)cc1)c1ccccn1`, the activity change, negative = inhibition was -3.62% (inactive).
For `C=C1c2cccc(O)c2C(O)=C2C(=O)[C@@]3(O)C(O)=C(C(N)=O)C(=O)[C@@H](N(C)C)[C@@H]3[C@@H](O)[C@H]12`, the activity change, negative = inhibition was 1.55% (inactive).
In the case of `Cc1cc2nc3c(=O)[nH]c(=O)nc-3n(CC(O)C(O)C(O)CO)c2cc1C` (configuration not stated), the activity change, negative = inhibition was 0.295% (inactive).
With `CN[C@H]1[C@@H](O[C@@H]2[C@H](O[C@@H]3[C@@H](O)[C@@H](O)[C@@H](N=C(N)N)[C@@H](O)[C@@H]3N=C(N)N)O[C@H](C)[C@@]2(O)C=O)O[C@@H](CO)[C@@H](O)[C@H]1O` the activity change, negative = inhibition was -5.41% (inactive).
In the case of `NS(=O)(=O)c1cc(Cl)c(Cl)c(S(N)(=O)=O)c1`, the activity change, negative = inhibition was -3.46% (inactive).
With `CCC(=C(CC)c1ccc(O)cc1)c1ccc(O)cc1` the activity change, negative = inhibition was -5.29% (inactive).
In the case of `NCC1CCC(C(=O)O)CC1` (configuration not stated), the activity change, negative = inhibition was -1.26% (inactive).

Same assay, conditions: Drosophila S3 cells, BODIPY lipid droplet/cell ratio, laser cytometry; at 57.5 µM (top of the series); cells loaded with oleic acid
For `OC(c1cc(C(F)(F)F)nc2c(C(F)(F)F)cccc12)C1CCCCN1` (configuration not stated), the activity change, negative = inhibition was 2.49% (inactive).
In the case of `CC(NCCc1ccc(O)cc1)C(O)c1ccc(O)cc1` (configuration not stated), the activity change, negative = inhibition was 2.67% (inactive).
With `CC1(C)OC2CC3C4CC(F)C5=CC(=O)C=CC5(C)C4C(O)CC3(C)[C@]2(C(=O)CO)O1` (some centres not stated) the activity change, negative = inhibition was 6.59% (inactive).
In the case of `CS(=O)(=O)c1ccc(C2=C(c3ccccc3)C(=O)OC2)cc1`, the activity change, negative = inhibition was 14.5% (inactive).
For `Cc1cc2nc3c(=O)[nH]c(=O)nc-3n(CC(O)C(O)C(O)CO)c2cc1C` (configuration not stated), the activity change, negative = inhibition was 10.9% (inactive) and -20.1% (inactive).
With `Nc1ccn([C@@H]2O[C@H](CO)[C@@H](O)[C@H]2O)c(=O)n1` the activity change, negative = inhibition was -3.18% (inactive).
In the case of `CCC(c1ccc(O)cc1)C(CC)c1ccc(O)cc1` (configuration not stated), the activity change, negative = inhibition was 9.03% (inactive).
In the case of `COc1ccc2ccc(=O)oc2c1CC=C(C)C`, the activity change, negative = inhibition was 9.52% (inactive).
With `CCNC(=O)[C@H]1O[C@@H](n2cnc3c(N)nc(NCCc4ccc(CCC(=O)O)cc4)nc32)[C@H](O)[C@H]1O` the activity change, negative = inhibition was -1.93% (inactive).
With `NCC1CCC(C(=O)O)CC1` (configuration not stated) the activity change, negative = inhibition was 6.78% (inactive).

Same assay, conditions: Drosophila S3 cells, BODIPY lipid droplet/cell ratio, laser cytometry; measured here: cell count channel max response; cells loaded with oleic acid
Work on `CN(C)CCN(Cc1ccc(Cl)cc1)c1ccccn1` yielded a max response of -9.2%.
In the case of `OC(c1cc(C(F)(F)F)nc2c(C(F)(F)F)cccc12)C1CCCCN1` (configuration not stated), the max response was 6.15%.
`CC(NCCc1ccc(O)cc1)C(O)c1ccc(O)cc1` (configuration not stated) showed a max response of 13.6%.
In the case of `CC1(C)OC2CC3C4CC(F)C5=CC(=O)C=CC5(C)C4C(O)CC3(C)[C@]2(C(=O)CO)O1` (some centres not stated), the max response was 10.6%.
With `CS(=O)(=O)c1ccc(C2=C(c3ccccc3)C(=O)OC2)cc1` the max response was 15.3%.
`C=C1c2cccc(O)c2C(O)=C2C(=O)[C@@]3(O)C(O)=C(C(N)=O)C(=O)[C@@H](N(C)C)[C@@H]3[C@@H](O)[C@H]12` gave a max response of -8.47%.
For `Cc1cc2nc3c(=O)[nH]c(=O)nc-3n(CC(O)C(O)C(O)CO)c2cc1C` (configuration not stated), the max response was 2.32% and -7.87% and -11.2%.
Compound `CN[C@H]1[C@@H](O[C@@H]2[C@H](O[C@@H]3[C@@H](O)[C@@H](O)[C@@H](N=C(N)N)[C@@H](O)[C@@H]3N=C(N)N)O[C@H](C)[C@@]2(O)C=O)O[C@@H](CO)[C@@H](O)[C@H]1O` has a max response of 12.5%.
`Nc1ccn([C@@H]2O[C@H](CO)[C@@H](O)[C@H]2O)c(=O)n1` showed a max response of -16.3%.
Compound `NS(=O)(=O)c1cc(Cl)c(Cl)c(S(N)(=O)=O)c1` has a max response of -9.93%.
In the case of `CCC(c1ccc(O)cc1)C(CC)c1ccc(O)cc1` (configuration not stated), the max response was 10.5%.
Work on `CCC(=C(CC)c1ccc(O)cc1)c1ccc(O)cc1` yielded a max response of -17.8%.
In the case of `COc1ccc2ccc(=O)oc2c1CC=C(C)C`, the max response was 4.48%.
Compound `CCNC(=O)[C@H]1O[C@@H](n2cnc3c(N)nc(NCCc4ccc(CCC(=O)O)cc4)nc32)[C@H](O)[C@H]1O` has a max response of -4.53%.
In the case of `NCC1CCC(C(=O)O)CC1` (configuration not stated), the max response was -0.272% and 28.1%.

Same assay, conditions: Drosophila S3 cells, BODIPY lipid droplet/cell ratio, laser cytometry; measured here: lipid channel max response; cells loaded with oleic acid
Work on `CN(C)CCN(Cc1ccc(Cl)cc1)c1ccccn1` yielded a max response of -15.8%.
In the case of `OC(c1cc(C(F)(F)F)nc2c(C(F)(F)F)cccc12)C1CCCCN1` (configuration not stated), the max response was 10.3%.
Work on `CC(NCCc1ccc(O)cc1)C(O)c1ccc(O)cc1` (configuration not stated) yielded a max response of 20%.
With `CC1(C)OC2CC3C4CC(F)C5=CC(=O)C=CC5(C)C4C(O)CC3(C)[C@]2(C(=O)CO)O1` (some centres not stated) the max response was 23.9%.
In the case of `CS(=O)(=O)c1ccc(C2=C(c3ccccc3)C(=O)OC2)cc1`, the max response was 35.2%.
With `C=C1c2cccc(O)c2C(O)=C2C(=O)[C@@]3(O)C(O)=C(C(N)=O)C(=O)[C@@H](N(C)C)[C@@H]3[C@@H](O)[C@H]12` the max response was -6.76%.
For `Cc1cc2nc3c(=O)[nH]c(=O)nc-3n(CC(O)C(O)C(O)CO)c2cc1C` (configuration not stated), the max response was 0.677% and 3.75% and -34%.
For `CN[C@H]1[C@@H](O[C@@H]2[C@H](O[C@@H]3[C@@H](O)[C@@H](O)[C@@H](N=C(N)N)[C@@H](O)[C@@H]3N=C(N)N)O[C@H](C)[C@@]2(O)C=O)O[C@@H](CO)[C@@H](O)[C@H]1O`, the max response was 7.05%.
`Nc1ccn([C@@H]2O[C@H](CO)[C@@H](O)[C@H]2O)c(=O)n1` showed a max response of -19.1%.
With `NS(=O)(=O)c1cc(Cl)c(Cl)c(S(N)(=O)=O)c1` the max response was -12.7%.
In the case of `CCC(c1ccc(O)cc1)C(CC)c1ccc(O)cc1` (configuration not stated), the max response was 25.1%.
`CCC(=C(CC)c1ccc(O)cc1)c1ccc(O)cc1` gave a max response of -23.1%.
In the case of `COc1ccc2ccc(=O)oc2c1CC=C(C)C`, the max response was 16.7%.
For `CCNC(=O)[C@H]1O[C@@H](n2cnc3c(N)nc(NCCc4ccc(CCC(=O)O)cc4)nc32)[C@H](O)[C@H]1O`, the max response was -7.25%.
With `NCC1CCC(C(=O)O)CC1` (configuration not stated) the max response was -2.41% and 39.3%.
